The results in this text go back to PubChem BioAssay.

The assay relates to wheat germ agglutinin (Triticum aestivum), Alexa647-labelled. Nature of the assay: Alexa647-WGA lectin binding to printed small molecules – biochemical, small-molecule microarray, 635/667 nm fluorescence, artefact control for SMM control-protein annotation, profiling panel (AID 1140).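 Note: score merges 667 nm feature emission with signal to noise over triplicate slides.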 The note with it: WGA-A647 binding, 635 nm fluorescence, higher = more signal.
On to `CC[C@H]1C2=C3C(CC[C@H]4C(OCc5ccc(F)cc5C(F)(F)F)OC[C@](C)([C@@H]34)N(C(=O)OC(C)(C)C)C2)C(COC)C1COC` (stereo not given in full), for which the composite z-score came out at 0.225.

In turn, `CC(C)N1C(=O)C[C@@](C(=O)NCCCN(C)C)(c2ccc([N+](=O)[O-])cc2)[C@H]1c1ccc(CO)cc1` came in with a composite z-score of -0.0539.

In the case of `NC(=O)NCC#Cc1ccc2c(c1)[C@]1(C(=O)N2)[C@H](C(=O)NC[C@H](O)c2ccccc2)[C@H]2C(=O)O[C@H](c3ccccc3)[C@H](c3ccccc3)N2[C@@H]1c1ccc(OCCO)cc1`, the composite z-score was determined as 0.915.

`Cc1ccccc1C(O)C1C=CC2C(=O)N(C)C(=O)C2N1N(c1ccccc1)c1ccccc1` (stereo not given) yielded a composite z-score of 0.641.

`C=CCC(OC(C)=O)[C@@H]1[C@@H](N(Cc2cc3ccccc3o2)C(=O)c2ccc(C)cc2)c2cc(OCCCO)ccc2N1C(=O)Cc1ccc(OC)cc1` (stereo not given in full) yielded a composite z-score of 0.273.

In the case of `COC(=O)C1=CC(CCCO)=CC(C2CC2)N(C)C=C1C(=O)OC` (stereo not given), the composite z-score came out at 1.26.

As to `COc1cc2c(cc1OC)CN(C(=O)[C@@H]1[C@H]3C(=O)O[C@H](c4ccccc4)[C@H](c4ccccc4)N3[C@H](c3ccc(OCCO)cc3)[C@@]13C(=O)Nc1ccc(C#CC4(O)CCCCCC4)cc13)CC2`, the composite z-score was 0.831.

`COc1cc(OC)c(C(O)C2C=CC3C(=O)N(c4ccccc4)C(=O)C3N2Nc2ccccc2)cc1Br` (stereo not given) had a composite z-score of 0.126.

For the compound `COc1ccc([Si](C)(C)[C@@H]2[C@@H](CC(=O)N(CCO)Cc3ccccc3)O[C@]3(C(=O)N(Cc4cccc(N5C(=O)c6cccc7cccc5c67)c4)c4ccccc43)[C@H]2C)cc1`, the composite z-score came to 0.369.

`COC(=O)c1c2oc(c1C(=O)OC)C(=O)N(C)Cc1cn(nn1)C[C@H](Cc1ccccc1)NC(=O)N[C@H](CO)CC2` yielded a composite z-score of -0.272.

`O=C(CS)NCCCCCCNC(=O)[C@H]1C[C@H]2C(=O)N[C@@H](Cc3ccccc3)C(=O)N2[C@H]1c1ccc(O)cc1`: the composite z-score stood at 0.195.

Compound `O=C1C2C=CC(C(O)c3ccccc3)N(Nc3ccccc3F)C2C(=O)N1c1ccccc1` (stereo not given) registered a composite z-score of 0.0842.

On to `CC(C)(C)N1CC=CC23O[C@@H]4C=CCOC(=O)[C@@H]4[C@H]2C(=O)N(CCCCCCO)[C@@H]3C1=O` (stereo not given in full), for which the composite z-score was 0.132.

As to `CCCCO[C@H]1C[C@H]2C(I)=C[C@@H]1C(=O)[C@]21CO1`, the composite z-score is -0.164.

`C=CCOC(=O)[C@H]1[C@@H]2C(=O)O[C@@H](c3ccccc3)[C@@H](c3ccccc3)N2[C@@H](c2ccc(OCCOC(=O)[C@@H]3C[C@@H]4C(=O)N5CCC[C@H]5C(=O)N4[C@@H]3c3ccc(O)cc3)cc2)[C@]12C(=O)Nc1ccc(I)cc12` registered a composite z-score of 0.671.

In turn, `C=CCOC(=O)[C@H]1[C@@H]2C(=O)O[C@@H](c3ccccc3)[C@@H](c3ccccc3)N2[C@@H](c2ccc(OCCOC(=O)[C@H]3C[C@H]4C(=O)N[C@@H](CCCCNC(C)=O)C(=O)N4[C@H]3c3ccc(O)cc3)cc2)[C@]12C(=O)Nc1ccccc12` registered a composite z-score of 0.538.

`CCOc1cc(C(O)C2C=CC3C(=O)N(C)C(=O)C3N2Nc2ccccc2)ccc1O` (stereo not given): the composite z-score was 0.974.

In the case of `C#CCN([C@@H](Cc1ccc(O)cc1)C(=O)OC)[C@@H](/C=C/C1CC1)[C@H](O)Cc1ccccc1`, the composite z-score is -0.55.

In turn, `O=c1n(-c2ccccc2)c(=O)n2n1CC(COc1ccccc1)=C([C@H](O)CCc1ccccc1)[C@@H]2CO` came in with a composite z-score of 0.576.

Compound `CC(=O)NCCCC[C@@H]1NC(=O)[C@H]2C[C@@H](C(=O)NCCCC[N+](C)(C)C)[C@@H](c3cccc(OCCO)c3)N2C1=O` had a composite z-score of 0.552.

`CN1C(=O)C2C=CC(C(O)c3ccccn3)N(N(c3ccccc3)c3ccccc3)C2C1=O` (stereo not given) yielded a composite z-score of 0.747.

The compound `C[N+](C)(C)CCCCCCNC(=O)[C@H]1C[C@H]2C(=O)NCC(=O)N2[C@H]1c1ccc(O)cc1` gave a composite z-score of 0.195.

Compound `CCCC[C@@H]1C[C@H]1[C@@H](NC(=O)c1cccs1)c1ccc(C(F)(F)F)cc1` displayed a composite z-score of -0.945.

`COc1ccc(CCN2C(=O)[C@@]3(Cc4ccccc42)c2ccccc2C(=O)N(Cc2ccccc2OC)[C@H]3c2ccc(CO)cc2)cc1` returned a composite z-score of -0.176.

In turn, `C[C@@H]1NC(=O)[C@@]23C(=O)N[C@@H](Cc4ccccc4)C2[C@H](C)[C@@]2(C)O[C@H]2C3/C=C/C/C=C\CNC(=O)[C@@H]2CCCN2C1=O` (stereo not given in full) registered a composite z-score of -0.628.

`C=C(/C(=C/C[C@H](OC(C)=O)c1cccc(OCCO)c1)c1cnc2ccccc2c1)C(C)C` yielded a composite z-score of 0.961.

The compound `[N-]=[N+]=NCc1ccccc1[C@H]1OC(c2ccc(OCCCO)cc2)=N[C@@]1(CCS(=O)(=O)c1ccccc1)C(=O)NCC(O)CO` (stereo not given in full) returned a composite z-score of 0.983.

The compound `Cc1cc(C)cc(N2C(=O)CSC2c2cccc([N+](=O)[O-])c2)c1` (stereo not given) registered a composite z-score of 1.1.

The compound `COCCOC(=O)N1C(=O)[C@@]2(c3cc(C#CC4(O)CCCCCC4)ccc31)[C@H](c1ccc(O)cc1)N1[C@H](c3ccccc3)[C@H](c3ccccc3)OC(=O)[C@H]1[C@@H]2C(=O)NC[C@H](O)c1ccccc1` showed a composite z-score of 0.733.

For the compound `COC(=O)c1cn(C[C@@H](Cc2ccccc2)NC(=O)N[C@H](CO)CCc2oc(C(C)=O)c(C(=O)OC)c2C(=O)OC)nn1`, the composite z-score turned out to be 0.235.

The compound `COC(=O)[C@@]1(Cc2ccccc2)[C@H]2c3cc(C(=O)N(C)C)n(Cc4c(CO)[nH]cc(C)c4=O)c3C[C@H]2CN1C(=O)c1ccccc1` returned a composite z-score of 1.

`CC(=O)NCCCC[C@@H]1NC(=O)[C@@H]2C[C@H](C(=O)NCCCC[N+](C)(C)C)[C@H](c3ccc(O)cc3)N2C1=O` registered a composite z-score of -0.23.

On to `COc1ccc([Si](C)(C)[C@@H]2[C@@H](CC(=O)N3Cc4ccccc4C[C@H]3CO)O[C@]3(C(=O)N(C)c4ccccc43)[C@H]2C)cc1`, for which the composite z-score came out at 1.02.

`COCCOC(=O)N1C(=O)[C@@]2(c3cc(C#CC4=CCCCC4)ccc31)[C@H](C(N)=O)[C@H]1C(=O)O[C@H](c3ccccc3)[C@H](c3ccccc3)N1[C@@H]2c1ccccc1OCCO`: the composite z-score amounted to 1.05.

As for `COC(=O)[C@@]1(Cc2ccc(OC)cc2)[C@@H]2C(=CC(=O)[C@H]2CC(=O)C(=O)N(C)C)CN1C(=O)c1ccccc1`, the composite z-score worked out at 0.521.
